Measured values: PubChem BioAssay AID1851 (National Center for Advancing Translational Sciences (NCATS), 2009)
Where “and” joins values, the source holds several entries; their conditions need not be identical. Equal entries are not always repeated. Hit rate of the full screen: of about 16,000 compounds, about 5,100 (32%) were called active. About 25% were inconclusive and are not listed. Calls come from the whole dose curve; as a rule, active = well fitted curve in the direction sought with a large enough effect; inconclusive = small, poorly fitted or top-dose-only effect, or effect the other way; inactive = no such curve, though single readings can be large or run the other way. This is one part of the list.

Each molecule was assayed against Cytochrome P450 3A4 (Homo sapiens) (UniProt P08684) (assay: Cytochrome panel assay with activity outcomes). Conditions: recombinant CYP, pro-luciferin dealkylation, luminescence, p450-cyp3a4; series mostly up to 57.1 µM; activity, negative = inhibition: at the top concentration.
Cytochrome P450 3A4 (Homo sapiens), sequence (P08684 whole entry, looked up): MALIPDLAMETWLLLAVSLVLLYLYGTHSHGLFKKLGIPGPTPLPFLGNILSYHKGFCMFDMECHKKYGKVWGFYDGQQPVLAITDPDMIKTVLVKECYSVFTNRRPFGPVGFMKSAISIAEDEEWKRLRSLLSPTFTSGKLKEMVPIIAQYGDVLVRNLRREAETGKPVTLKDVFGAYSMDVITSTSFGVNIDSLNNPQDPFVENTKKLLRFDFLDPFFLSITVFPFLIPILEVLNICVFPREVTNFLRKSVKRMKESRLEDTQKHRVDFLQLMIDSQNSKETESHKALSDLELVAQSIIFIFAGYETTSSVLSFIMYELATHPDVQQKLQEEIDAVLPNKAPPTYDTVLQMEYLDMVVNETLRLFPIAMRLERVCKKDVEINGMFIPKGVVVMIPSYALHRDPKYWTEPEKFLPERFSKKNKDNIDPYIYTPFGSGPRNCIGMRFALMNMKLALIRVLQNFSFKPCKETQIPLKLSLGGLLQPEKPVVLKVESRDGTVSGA
% is set by controls: 0 for no effect and ±100 for the full control effect.

AC50, inactive:
CCNc1ncc2nc(-c3cc(F)cc(F)c3)c(=O)n(CCC#N)c2n1
C#CCCCCCCCCCCCCCCCC(=O)O

AC50, active:
Cc1cccc(Cn2cnc3c(NS(C)(=O)=O)c(C)c(C)cc32)c1 2000 nM
O=C(CN(C(=O)CSc1nc2ccccc2o1)c1cccc(F)c1)NC1CCCCC1 12600 nM
CCCNC(=O)OC[C@@H]1O[C@H](CCO/N=C2\c3cc(OC)ccc3O[C@H](c3cccc(OC)c3)[C@H]2O)C=C[C@@H]1Oc1ccc(OC)cc1 5010 nM
C=C[C@@]1(C)CC(=O)[C@@]2(O)[C@@]3(C)[C@@H](O)CCC(C)(C)[C@@H]3[C@H](OC(=O)CCN(C)C)[C@H](OC(C)=O)[C@@]2(C)O1 2510 nM
CC(NC(=O)CCSc1nc(-c2ccc3c(c2)OCO3)cc(C(F)(F)F)n1)c1ccccc1 (stereo not drawn) 39.8 nM
COc1cccc(-c2cncnc2NCc2ccccc2)c1 316 nM
C[C@@H](C(=O)Cc1ccc2ccccc2c1)[C@@H]1C[C@@]1(C)[C@@H](NP(=O)(c1ccccc1)c1ccccc1)c1ccccc1 1000 nM
COc1ccccc1CNc1ncncc1-c1cccnc1 794 nM
CS(=O)(=O)Nc1cccc(-c2nc(N3CCOCC3)c3ccccc3n2)c1 1580 nM
COc1cccc(-c2cncnc2NCc2cccnc2)c1 1260 nM
CC1CCN(c2ccc(S(=O)(=O)Nc3cc(C(=O)O)cc(C(=O)O)c3)cc2[N+](=O)[O-])CC1 5620 nM
Cc1cnc(CNc2ncncc2-c2cccc(C#N)c2)cn1 2000 nM
c1ccc(CNc2ncncc2-c2cccnc2)cc1 1260 nM
CC(C)(C)N1C(=O)[C@H]2[C@H]3[C@H](O)[C@H](O)C/C(=N/OC[C@@H](O)COCc4ccco4)[C@@H]3CC[C@@H]2C1=O 5010 nM
C[C@@H](C(=O)Nc1ccc2ccccc2c1)[C@@H]1C[C@@]1(C)[C@@H](N)c1ccccc1 7940 nM
Cc1ccc(-n2nnnc2Sc2nc([N+](=O)[O-])nn2C)cc1C 15800 nM
COc1cccc(-c2nc(NCCN3CCOCC3)c3ccccc3n2)c1 12600 nM
CCC(C(=O)NC(C)(C)C)N(C(=O)Cn1nnc(-c2cccs2)n1)c1cnc2ccccc2c1 (stereo not drawn) 2000 nM
C[C@@H](c1ccccc1)N1C(=O)[C@H]2[C@H]3[C@H](O)[C@H](O)C/C(=N/OC[C@@H](O)COCc4ccco4)[C@@H]3CC[C@@H]2C1=O 3160 nM
COc1ccc(C(=O)/C=C2/c3ccccc3CC(C)(C)N2C)cc1 7080 nM
COc1ccc(O[C@H]2C=C[C@@H](c3ccccc3)O[C@H]2CO/N=C2/c3cc(OC)ccc3O[C@@H](c3cccc(OC)c3)[C@H]2O)cc1 3160 nM
COc1cccc(-c2cncnc2NCc2cccs2)c1 1580 nM
COc1cccc(-c2cncnc2NCc2cccc(C)c2)c1 398 nM
COc1cccc(-c2cncnc2NCc2ccccc2OC)c1 501 nM
COc1ccc2c(c1)C(=NN)c1cc(OC)ccc1-2 20000 nM
COc1cccc(-c2cncnc2NCc2ccc(OC)cc2OC)c1 501 nM
O=C1[C@H]2[C@H]3[C@H](O)[C@H](O)C/C(=N/OC[C@@H](O)COCc4ccco4)[C@@H]3CC[C@@H]2C(=O)N1Cc1ccc2c(c1)OCO2 3160 nM
C[C@@H](c1ccccc1)N1C(=O)[C@H]2[C@H]3[C@H](O)[C@H](O)C/C(=N/OC[C@@H](O)COCc4ccco4)[C@H]3CC[C@@H]2C1=O 3980 nM
Cc1cc(C)cc(N2C(=O)CC(Sc3nnnn3-c3ccccc3)C2=O)c1 (stereo not drawn) 2000 nM
COC(=O)c1cc(NS(=O)(=O)c2ccc(N3CCCCCC3)c([N+](=O)[O-])c2)cc(C(=O)OC)c1 6310 nM
c1cncc(-c2nc(NCCN3CCOCC3)c3ccccc3n2)c1 7940 nM
O=C1[C@H]2[C@H]3[C@H](O)[C@H](O)C/C(=N/OC[C@@H](O)COCc4ccco4)[C@@H]3CC[C@@H]2C(=O)N1Cc1ccccc1 3160 nM
CCc1ccc2c(c1)cc(CN(C(=S)Nc1cccc(C)c1)C1CC1)c1nnnn12 2240 nM
O=C1[C@H]2[C@H]3[C@H](O)[C@H](O)C/C(=N/OC[C@@H](O)COCc4ccco4)[C@H]3CC[C@@H]2C(=O)N1Cc1ccc2c(c1)OCO2 3160 nM
Cc1cccc(CNc2ncncc2-c2cccnc2)c1 631 nM
N#Cc1cccc(-c2nc(NCCN3CCOCC3)c3ccccc3n2)c1 12600 nM
COc1ccc(CNc2ncncc2-c2cccnc2)c(OC)c1 501 nM

activity, negative = inhibition, inactive:
COC(=O)C/C=C\[C@H](C)[C@@H](OC)c1ccccc1Br -22.3% [at 11.4 µM]
O=C(NC1CCCc2ccccc21)c1ccc(=O)[nH]c1 (stereo not drawn) 10.9% [at 2.29 µM]
CCCNc1[nH]c(=O)n(C)c(=O)c1N=O -16% [at 2.29 µM]
CCN1C(=O)[C@H]2[C@H]3[C@H](O)[C@H](O)C/C(=N/OC[C@@H](O)COCc4ccco4)[C@@H]3CC[C@@H]2C1=O -23.4% [at 11.4 µM] and -18.4% [at 11.4 µM]
COCC(=O)N1CCC2(CC1)CCN(c1ncccn1)CC2 -11.9%
CCc1cccc2c(C=C(C#N)C#N)cn(CC(=O)N3CCCC3)c12 -15.2%
C=Cc1c(C)c2cc3[nH]c(cc4nc(cc5nc(cc1[nH]2)C(C)=C5CCC(=O)O)C(CCC(=O)O)=C4C)c(C)c3C=C -10.4%
Cc1onc(C(=O)/C=C/N(C)C)c1C(=O)Nc1nccs1 -15.5%
CCOC(=O)C1=C(CSc2nc(-c3ccccc3)ccc2C#N)OC(N)=C(C#N)C1c1ccc(OC)cc1 (stereo not drawn) -22.9% [at 2.29 µM]
COCCCn1c(=S)[nH]c2ncccc2c1=O -24.6%
Cc1ccc(-[n+]2cc(=O)o[nH]2)cc1 -10.5% [at 11.4 µM]
CC(=NCCN1CCN(C(=S)Nc2ccccc2)CC1)C1=C(O)CC(C)(C)CC1=O -20.4% [at 11.4 µM]
CCNC(=O)c1c(NC(C)=O)sc2c1CCCC2 -23%
N#Cc1c[nH]n2c(=O)c3c(nc12)CCCC3 4.63%
O=C(Nc1cccc(F)c1)N1CC2(CCN(S(=O)(=O)c3ccccc3)CC2)C1 -16.5%
O=C(Nc1cnc2ccccc2c1)c1cccc(-n2cnnn2)c1 20.1%
CCC(C)(C)c1ccc(Oc2cccc(C(=O)O)c2)cc1 -2.44% [at 11.4 µM]
CCCOc1ccc(OCCNC2CCCC2)cc1 10% [at 2.29 µM]
CCCCc1[nH]c(=O)c(C#N)c2c1CCCC2 5.05%
CCCCn1cnc2c(cnn2-c2ccc(F)cc2)c1=O -2.78%
CC(C)On1c(SC(C)C)nc2ccccc2c1=O 22.8% [at 11.4 µM]
CC(=O)OC[C@@H]1O[C@@H](O/N=C2/C[C@@H](O)[C@@H](O)[C@@H]3[C@@H]4C(=O)N(C[C@@H]5CCCO5)C(=O)[C@H]4CC[C@@H]23)[C@H](OC(C)=O)[C@H](OC(C)=O)[C@@H]1OC(C)=O -14.3% [at 11.4 µM]
CCCCN1C2=NCCCN2c2ccccc21 7.3% [at 11.4 µM]
Clc1cccc(Cl)c1CSc1nnc(/C=C/c2ccccc2)o1 -16.1% [at 11.4 µM]
O=C(O)Cc1ccc2ocnc2c1 10.5%
CC(=O)Nc1nonc1NC(=O)c1ccc(C(C)(C)C)cc1 -6.73% [at 11.4 µM]
CN(N=O)c1ccc(/C=C\c2ccnc3ccccc23)cc1 -15.2% [at 11.4 µM]
Cc1sc(N/N=C/C=C/c2ccccc2)nc1-c1ccccc1 -9.33% [at 11.4 µM]
CC(CC(=O)O)(CC(=O)O)C(=O)O -8.15% [at 11.4 µM]
CC(C)(C)N1C(=O)[C@@H]2[C@H]3C(=CC[C@H]2C1=O)C(=O)[C@H]1O[C@H]1[C@H]3O -4.13% [at 11.4 µM]
CC(C)CN(CC#N)CC(C)C -19.3% [at 11.4 µM]
Clc1ccccc1C(Nc1ncccn1)Nc1ncccn1 4.33% [at 11.4 µM]
CC(=O)OC[C@@H]1O[C@@H](O/N=C2/C[C@@H](O)[C@@H](O)[C@@H]3[C@@H]4C(=O)N(C[C@@H]5CCCO5)C(=O)[C@H]4CC[C@H]23)[C@H](OC(C)=O)[C@H](OC(C)=O)[C@@H]1OC(C)=O -12.5% [at 11.4 µM]
Cn1c(-c2ccc(F)cc2)cnc1NCc1ccc(F)cc1 21.4%
CCN(CC)CCOC(=O)c1c(C)n(C)c2ccc(OC)cc12 -23.9%
CN(C)c1cc[n+](CC(=O)Nc2cc(C(F)(F)F)ccc2Cl)cc1 -17.4%
O=C(CC(=O)NN=C1CCCC1)NCCc1ccccc1 4.31% [at 2.29 µM]
Cc1cnc(CNc2ncnc3ccc(-c4ccccc4CN(C)C)cc23)cn1 -33.4%
CC[C@@]1(O)C(=O)OCc2c1cc1n(c2=O)Cc2cc3c(CN(C)C)c(O)ccc3nc2-1 -2.47% [at 11.4 µM]
